# Reference: PubChem BioAssay
# The source made the active and inactive calls. Unless noted, how the calls were made is not given here.
# What was measured:
# [1] = compound effects on lung adenocarcinoma cell viability – A549, calcein-AM fluorescence, 48 h, basal, profiling panel (AID 1162); settings: higher = more signal; further: test concentration not given here
# [2] = compound effects on differentiated 3T3-L1 adipocyte viability – cell-based, 3T3-L1 adipocytes, calcein-AM fluorescence, 48 h, basal, profiling panel (AID 1163); settings: 3T3-L1 adipocytes viability, higher = more signal; further: test concentration not given here
# [3] = compound effects on hepatocellular carcinoma cell viability – HepG2, calcein-AM fluorescence, 48 h, basal, profiling panel (AID 1164); settings: higher = more signal; further: test concentration not given here
# [4] = compound effects on multiple myeloma cell viability – MM1S, calcein-AM fluorescence, 48 h, basal, profiling panel (AID 1165); settings: higher = more signal;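 further: viability of MM1S multiple myeloma cells under basal unstimulated conditions; test concentration not given here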
# [5] = calcein-AM signal in unstimulated myeloma cells – cell-based, calcein-AM fluorescence, 48 h, PK04 Diversity Set, profiling panel (AID 1166); settings: RPMI8226 myeloma viability, higher = more signal;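 further: cells grown under basal conditions without added stimulus; test concentration not given here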
# [6] = JC-1 mitochondrial signal, unstimulated HepG2 cells – cell-based, JC-1 fluorescence, 24 h, 100 nL compound, profiling panel (AID 1167); settings: HepG2 mitochondrial potential, higher = more signal; further: test concentration not given here
# [7] = JC-1 mitochondrial signal, unstimulated adipocytes – cell-based, JC-1 fluorescence, 3T3-L1 adipocytes, 24 h, 100 nL compound, profiling panel (AID 1168); settings: JC-1 mitochondrial fluorescence, higher = more signal, called active from +8 up or from −8 down; further: test concentration not given here
# [8] = JC-1 mitochondrial signal, unstimulated myeloma cells – cell-based, JC-1 fluorescence, RPMI8226, 24 h, 100 nL compound, profiling panel (AID 1169); settings: JC-1 mitochondrial potential fluorescence, higher = more signal; further: test concentration not given here
# [9] = JC-1 mitochondrial signal, unstimulated MM1S myeloma – cell-based, JC-1 fluorescence, 24 h, 100 nL compound, profiling panel (AID 1170); settings: MM1S mitochondrial potential, higher = more signal; further: test concentration not given here
# [10] = resazurin metabolic signal in A549 cells – cell-based, resazurin fluorescence, 24 h, PK04 Diversity Set, profiling panel (AID 1171); settings: A549 viability, higher = more signal, called active from +8 up or from −8 down; further: test concentration not given here
# [11] = resazurin metabolic signal in HepG2 cells – cell-based, resazurin fluorescence, 24 h, PK04 Diversity Set, profiling panel (AID 1172); settings: HepG2 viability, higher = more signal; further: test concentration not given here
# [12] = budding yeast growth changes without added modifier – OD600, strain BY4716, 24 h, basal condition, primary screen (AID 1173); settings: S. cerevisiae BY4716 growth, OD600, 24 h; higher = more signal, called active from +8 up or from −8 down
# [13] = viability profiling in MM1S myeloma cells – cell-based, resazurin fluorescence, basal, 24 h, PK04 Diversity Set, profiling panel (AID 1174); settings: higher = more signal, called active from +8 up or from −8 down; further: test concentration not given here
# [14] = target: Dihydroorotate dehydrogenase (quinone), mitochondrial (Plasmodium falciparum (isolate 3D7)) (UniProt Q08210); experiment: inhibition of P. falciparum DHODH – biochemical, C-terminal His tag, absorbance 600 nm, primary screen (AID 1175); settings: PfDHODH enzyme, DCIP absorbance 600 nm; higher = more signal, called active from +8 up or from −8 down;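 further: recombinant parasite enzyme with a five histidine tag at its C terminus; test concentration not given here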
# Sequence of Dihydroorotate dehydrogenase (quinone), mitochondrial (Plasmodium falciparum (isolate 3D7)) (Q08210 whole entry, looked up): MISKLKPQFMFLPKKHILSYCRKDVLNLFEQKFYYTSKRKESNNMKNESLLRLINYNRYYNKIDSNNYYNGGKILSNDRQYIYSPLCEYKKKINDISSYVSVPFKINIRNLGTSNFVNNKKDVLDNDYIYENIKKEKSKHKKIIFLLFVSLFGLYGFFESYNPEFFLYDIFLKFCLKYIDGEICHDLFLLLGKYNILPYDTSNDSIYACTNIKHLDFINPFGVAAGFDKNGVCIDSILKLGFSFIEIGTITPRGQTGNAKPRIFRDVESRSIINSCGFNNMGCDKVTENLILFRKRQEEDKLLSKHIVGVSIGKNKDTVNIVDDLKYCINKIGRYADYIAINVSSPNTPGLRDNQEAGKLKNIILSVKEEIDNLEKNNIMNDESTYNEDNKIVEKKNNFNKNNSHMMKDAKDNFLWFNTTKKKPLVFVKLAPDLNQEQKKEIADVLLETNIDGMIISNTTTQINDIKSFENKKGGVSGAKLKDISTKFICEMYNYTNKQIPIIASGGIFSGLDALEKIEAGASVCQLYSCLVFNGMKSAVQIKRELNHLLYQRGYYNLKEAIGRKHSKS
# [15] = inhibition of PAO1 biofilm formation – strain PAO1, LB-PBS medium, absorbance 600 nm, primary screen (AID 1176); further: test concentration not given here; settings: P. aeruginosa PAO1 growth/biofilm, A600, 12 h; higher = more signal
# [16] = growth modulation of vineyard yeast isolate – strain RM11-1a, OD600, basal, 24 h, primary screen (AID 1177);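 further: cultures grown under basal conditions with no added stressor; test concentration not given here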; settings: S. cerevisiae RM11-1a growth, OD600, 24 h; higher = more signal, called active from +8 up or from −8 down
# [17] = growth of efflux-deficient E. coli DRC39 – strain DRC39, OD650, 24 h, E. coli filamentation inducers, primary screen (AID 1178);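 further: growth measured as culture turbidity by optical density at 650 nm; test concentration not given here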; settings: E. coli DRC39 acrAB, higher = more signal, called active from +8 up or from −8 down
# [18] = growth of efflux-deficient E. coli DRC39 – strain DRC39, OD650, 48 h, E. coli filamentation inducers, primary screen (AID 1179);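 further: screen aims at cell division blockers that make cells filament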; settings: E. coli DRC39 delta-acrAB growth, higher = more signal, called active from +8 up or from −8 down
# [19] = viability profiling in RPMI8226 myeloma cells – cell-based, resazurin fluorescence, basal, 24 h, PK04 Diversity Set, profiling panel (AID 1180); settings: higher = more signal;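 further: RPMI8826 multiple myeloma cell line at 5000 cells per well; test concentration not given here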
# [20] = target: E3 ubiquitin-protein ligase XIAP (Homo sapiens) (UniProt P98170); experiment: small molecules binding XIAP protein – biophysical, small-molecule microarray, fluorescence 635 nm, primary screen (AID 1181); settings: higher = more signal;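 further: score merges 667 nm emission and signal to noise over triplicate slides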
# Sequence of E3 ubiquitin-protein ligase XIAP (Homo sapiens) (P98170 whole entry, looked up): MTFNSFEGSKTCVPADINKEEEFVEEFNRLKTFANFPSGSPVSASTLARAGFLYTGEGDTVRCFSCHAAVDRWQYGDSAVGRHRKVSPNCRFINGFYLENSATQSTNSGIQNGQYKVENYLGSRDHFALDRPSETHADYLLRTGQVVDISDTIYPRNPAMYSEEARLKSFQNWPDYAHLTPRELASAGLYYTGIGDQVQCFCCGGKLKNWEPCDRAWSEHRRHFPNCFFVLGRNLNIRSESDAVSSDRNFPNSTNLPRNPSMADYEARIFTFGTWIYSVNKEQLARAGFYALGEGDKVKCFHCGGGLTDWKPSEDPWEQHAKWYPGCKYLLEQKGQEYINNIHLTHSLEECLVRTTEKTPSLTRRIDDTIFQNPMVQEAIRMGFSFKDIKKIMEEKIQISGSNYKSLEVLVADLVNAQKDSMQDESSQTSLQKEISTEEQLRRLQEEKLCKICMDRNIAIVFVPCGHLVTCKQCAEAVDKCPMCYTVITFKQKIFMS
SMILES,z-score [1],z-score [2],z-score [3],z-score [4],z-score [5],z-score [6],z-score [7],z-score [8],z-score [9],z-score [10],z-score [11],z-score [12],z-score [13],composite z-score [14],z-score [15],z-score [16],z-score [17],z-score [18],z-score [19],composite z-score [20]
COC(=O)Cn1c(C(=O)N(C)C)cc2c1C[C@H]1CN(C(=O)c3ccccc3)[C@@](Cc3ccc(OC)cc3)(C(=O)OC)[C@@H]21,-0.199,-0.714,0.496,0.611,-0.734,3.44,-0.881 (inactive),-0.329,-1.36,-0.31 (inactive),-0.708,1.15 (inactive),-0.667 (inactive),0.072 (inactive),-0.0424 (inactive),0.555 (inactive),-0.552 (inactive),-0.263 (inactive),-0.876,-0.158
CC(C)C(=C=CC[C@@H](O)c1ccccc1OCCO)C[C@@H](O)c1cc(Cl)cc(Cl)c1O,-0.551,0.493,-1.07,-3.43,-3.96,-2.61,-0.00407 (inactive),-0.847,-1.31,0.0062 (inactive),-0.563,-4.12 (inactive),-1.35 (inactive),-2.32 (inactive),0.354 (inactive),0.184 (inactive),-0.501 (inactive),-0.796 (inactive),-0.932,-0.232
COCCOC(=O)N1C(=O)[C@@]2(c3cc(C#CCC(C(=O)OC)C(=O)OC)ccc31)[C@H](C(=O)N1CCCCCCC1)[C@H]1C(=O)O[C@H](c3ccccc3)[C@H](c3ccccc3)N1[C@@H]2c1ccccc1OCCO,-0.143,1.83,0.0429,-0.284,-1.56,-0.747,2.14 (inactive),-0.124,-0.892,0.822 (inactive),0.194,0.63 (inactive),0.683 (inactive),0.256 (inactive),1.45 (inactive),1.62 (inactive),-0.82 (inactive),-1.29 (inactive),0.0277,0.212
CCCCCCCCCCC(O)C1C=CC2C(=O)N(C)C(=O)C2N1N1CCCCC1 (stereo not given),-1.25,-1.6,-1.17,-3.29,-3.54,-0.235,-1 (inactive),-1,-0.517,-0.041 (inactive),-1.36,0.447 (inactive),-1.35 (inactive),1.24 (inactive),0.944 (inactive),1.53 (inactive),-0.619 (inactive),-0.373 (inactive),-1.18,0.0264
C=CC[C@]1(C(=O)OC)N=C(c2ccc(OCCCO)cc2)O[C@H]1c1ccccc1N=[N+]=[N-],-1.22,0.617,-0.491,-0.54,-2.37,0.54,0.147 (inactive),-1.13,0.676,-1.6 (inactive),-0.344,-0.352 (inactive),-0.455 (inactive),0.823 (inactive),0.935 (inactive),1.6 (inactive),0.0005 (inactive),-1.12 (inactive),-0.406,0.509
CC[C@H](C)C(=O)O[C@H]1CC[C@]2(C)C3=C(CCC2C1(C)C)[C@]1(C)CC[C@H]([C@H](C)CCCC(C)C)[C@@]1(C)CC3 (stereo not given in full),1.18,0.265,0.469,0.223,-1.06,2.01,-0.959 (inactive),-0.509,0.628,0.809 (inactive),1.06,0.31 (inactive),0.0978 (inactive),0.454 (inactive),-0.283 (inactive),0.295 (inactive),2.06 (inactive),1.47 (inactive),1.09,-0.304
C=CCNC(=O)[C@H]1[C@@H]2C(=O)O[C@@H](c3ccccc3)[C@@H](c3ccccc3)N2[C@@H](c2ccccc2OCCO)[C@]12C(=O)N(C(=O)OCCOC)c1ccccc12,-1.25,-0.575,-1.3,-3.05,-3.82,0.387,-0.49 (inactive),-0.919,-1.19,-1.04 (inactive),-0.293,1.52 (inactive),-1.04 (inactive),0.692 (inactive),2.98 (inactive),2 (inactive),0.225 (inactive),-0.369 (inactive),-2.9,0.0797
N#Cc1ccc(C(O)C2C=CC3C(=O)NC(=O)C3N2Nc2ccccn2)cc1 (stereo not given),0.517,-0.239,1.43,0.435,-0.792,-0.183,-0.277 (inactive),0.274,-0.839,-1.36 (inactive),-1.62,-0.055 (inactive),-0.601 (inactive),-0.127 (inactive),0.791 (inactive),-1.57 (inactive),0.0007 (inactive),1.25 (inactive),-0.353,-0.0536
